Results published in PubChem BioAssay AID1224921 (Broad Institute, 2016).
Screen size: about 1,400 compounds; about 350 (25%) were called active. Another 2% or so got no clear call; they are omitted. No rule for the calls is given here. A selection follows. Measured potencies and affinities stand elsewhere.

Test: inhibitors of Clostridioides difficile proliferation – 4-point retest, confirmation (AID 1224921);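 also: plate controls were DMSO wells for no effect and levofloxacin 16 µg/mL wells for full effect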
Conditions: Clostridioides difficile clinical isolate growth, OD600, 24 h, active compounds read low; at 30 µM unless noted

Max activity, inactive:
CO[C@H]1CN(C)C(=O)c2ccc(NC(=O)c3ccccc3F)cc2OC[C@@H](C)N(CC2CC2)C[C@H]1C 9.45%
CCCNC(=O)Nc1ccc2c(c1)OC[C@@H](C)N(Cc1ccccc1)C[C@@H](C)[C@H](OC)CN(C)C2=O 40.4%
C[C@H](CO)N1C[C@H](C)[C@@H](CN(C)C(=O)c2ccccc2)OCCCC[C@H](C)Oc2ccc(NC(=O)Nc3cccc4ccccc34)cc2C1=O 39.2%
CNC[C@@H]1OCCCC[C@@H](C)Oc2ccc(NC(=O)Nc3cccc4ccccc34)cc2C(=O)N([C@H](C)CO)C[C@H]1C 27.3%
CNC[C@H]1OCCCC[C@@H](C)Oc2ccc(NC(=O)Nc3ccc(C(F)(F)F)cc3)cc2C(=O)N([C@@H](C)CO)C[C@H]1C 33.8% [at 8 µM]
C[C@@H]1CCCCO[C@@H](CN(C)S(=O)(=O)c2ccccc2)[C@@H](C)CN([C@H](C)CO)C(=O)c2cc(NC(=O)Nc3ccc(C(F)(F)F)cc3)ccc2O1 12.1% [at 8 µM]
CNC[C@@H]1OCCCC[C@H](C)Oc2ccc(NC(=O)Nc3ccc(C(F)(F)F)cc3)cc2C(=O)N([C@@H](C)CO)C[C@@H]1C 52.5% [at 8 µM]
CNC[C@@H]1Oc2ncc(-c3ccc(OC)cc3)cc2C(=O)N([C@@H](C)CO)C[C@@H]1C 20.8%
COc1cccc(-c2ccc3c(c2)O[C@@H](CN(C)Cc2cccnc2)[C@H](C)CN([C@@H](C)CO)S3(=O)=O)c1 12.1%
Cc1ccccc1-c1ccc2c(c1)O[C@H](CN(C)Cc1ccncc1)[C@H](C)CN([C@H](C)CO)S2(=O)=O 50.8%
CO[C@H]1CN(C)C(=O)c2cc(NS(=O)(=O)c3ccc(Cl)cc3)ccc2OC[C@H](C)N(C(=O)NC(C)C)C[C@@H]1C -13.3% [at 8 µM]
O=C(C[C@@H]1C[C@@H]2c3cc(NC(=O)Nc4ccc(C(F)(F)F)cc4)ccc3O[C@@H]2[C@H](CO)O1)NC1CCCCC1 -10.2% [at 0.5 µM]
N#C[C@@H]1[C@@H](c2ccc(/C=C/c3ccccc3)cc2)[C@@H](CO)N1C(=O)C1CC1 27%
C[C@@H]1CN([C@@H](C)CO)C(=O)c2c(c3ccccc3n2C)-c2ccccc2CO[C@@H]1CN(C)C(=O)c1ccncc1 29.1%
COc1ccc(CN(C)C[C@@H]2OCCCC[C@H](C)Oc3ccc(NC(=O)Nc4ccc5c(c4)OCO5)cc3C(=O)N([C@H](C)CO)C[C@@H]2C)cc1 14.8%
CCCC(=O)Nc1ccc2c(c1)OC[C@@H](C)N(C(=O)c1ccccc1F)C[C@@H](C)[C@@H](OC)CN(C)C2=O 9.79%
Cc1ccccc1-c1ccc2c(c1)O[C@@H](CN(C)Cc1ccncc1)[C@H](C)CN([C@H](C)CO)S2(=O)=O 48.1%
CCCN(C)C[C@H]1OCCCC[C@H](C)Oc2ccc(NC(=O)Nc3ccc(C(F)(F)F)cc3)cc2C(=O)N([C@@H](C)CO)C[C@H]1C 28.8% [at 8 µM]
CCCN(C)C[C@H]1OCCCC[C@H](C)Oc2ccc(NC(=O)Nc3ccc4c(c3)OCO4)cc2C(=O)N([C@@H](C)CO)C[C@@H]1C 8.67%
CCCN(C)C[C@@H]1OCCCC[C@@H](C)Oc2ccc(NC(=O)Nc3ccc(C(F)(F)F)cc3)cc2C(=O)N([C@H](C)CO)C[C@@H]1C 16.3% [at 8 µM]
CCCN(C)C[C@H]1OCCCC[C@@H](C)Oc2ccc(NC(=O)Nc3ccc(C(F)(F)F)cc3)cc2C(=O)N([C@H](C)CO)C[C@H]1C -43.7%
CC(C)NC(=O)N[C@@H]1CC[C@H](CC(=O)NCCCN(C)C)O[C@@H]1CO -13.1%
C[C@@H]1CN([C@H](C)CO)S(=O)(=O)c2ccc(C#CC3CCCC3)cc2O[C@@H]1CN(C)Cc1cccnc1 27.7%
CCCC#Cc1ccc2c(c1)O[C@@H](CN(C)Cc1ccncc1)[C@@H](C)CN([C@@H](C)CO)S2(=O)=O -13.3% [at 8 µM]
CO[C@@H]1CN(C)C(=O)c2cc(NC(=O)c3cnccn3)ccc2OC[C@@H](C)N(CCC(F)(F)F)C[C@H]1C -9.07% [at 35 µM]
CCCNC(=O)Nc1ccc2c(c1)OC[C@H](C)N(Cc1ccccc1)C[C@@H](C)[C@@H](OC)CN(C)C2=O 27.8% [at 8 µM]
CNC[C@H]1Oc2ncc(-c3ccc(OC)cc3)cc2C(=O)N([C@H](C)CO)C[C@@H]1C 27.6%
CO[C@H]1CN(C)C(=O)c2cc(NC(=O)c3ccccc3)ccc2OC[C@H](C)N(C)C[C@H]1C -10.6% [at 1.95 µM]
CO[C@H]1CN(C)C(=O)c2ccc(NS(=O)(=O)c3ccccc3C)cc2OC[C@@H](C)N(S(C)(=O)=O)C[C@@H]1C 15%
C[C@@H]1CN([C@@H](C)CO)S(=O)(=O)c2ccc(C#CC3CCCC3)cc2O[C@@H]1CN(C)Cc1cccnc1 -18.2% [at 1.95 µM]
C[C@@H]1CCCCO[C@@H](CN(C)Cc2ccccc2)[C@H](C)CN([C@@H](C)CO)C(=O)c2cc(NC(=O)Nc3ccc(C(F)(F)F)cc3)ccc2O1 26.5% [at 1.95 µM]
C[C@@H]1CCCCO[C@H](CN(C)Cc2ccccc2)[C@@H](C)CN([C@H](C)CO)C(=O)c2cc(NC(=O)Nc3ccc(C(F)(F)F)cc3)ccc2O1 19.2% [at 8 µM]
CO[C@@H]1CN(C)C(=O)c2cc(NC(=O)NC3CCCCC3)ccc2OC[C@@H](C)N(CCc2ccccc2)C[C@@H]1C 17.7% [at 8 µM]
C[C@H](CO)N1C[C@H](C)[C@H](CN(C)Cc2ccc(-c3ccccc3)cc2)Oc2ncc(C#C[C@@H](C)O)cc2C1=O 17.2%
CO[C@@H]1CN(C)C(=O)c2ccc(NC(=O)c3ccc(Oc4ccccc4)cc3)cc2OC[C@@H](C)NC[C@H]1C -19.3% [at 2.1 µM]
CC(C)CC#Cc1ccc2c(c1)O[C@@H](CN(C)Cc1cccnc1)[C@@H](C)CN([C@H](C)CO)S2(=O)=O 41.2%
C[C@@H]1CCCCO[C@H](CN(C)Cc2ccccc2)[C@H](C)CN([C@@H](C)CO)C(=O)c2cc(NC(=O)Nc3ccc(C(F)(F)F)cc3)ccc2O1 26.5% [at 1.95 µM]
C[C@H](CO)N1C[C@H](C)[C@H](CN(C)Cc2ccccc2)OCCCC[C@H](C)Oc2ccc(NC(=O)Nc3ccc(F)cc3)cc2C1=O 37.9%
CC(C)C#Cc1ccc2c(c1)O[C@H](CN(C)Cc1ccncc1)[C@H](C)CN([C@H](C)CO)S2(=O)=O 8.71%
CCCNC(=O)Nc1ccc2c(c1)C(=O)N(C)C[C@H](OC)[C@@H](C)CN(Cc1ccccc1)[C@H](C)CO2 17.2%
COc1ccc(NC(=O)Nc2cccc3c2O[C@@H](CN(C)C(=O)NC2CCCCC2)[C@H](C)CN([C@H](C)CO)C3=O)cc1 7.41%
O=C(C[C@@H]1C[C@@H]2c3cc(NC(=O)CC4CC4)ccc3O[C@@H]2[C@H](CO)O1)NCCc1ccccc1 -14.8%
CCC(=O)Nc1ccc2c(c1)C(=O)N(C)[C@@H]1CC[C@H](CC(=O)NCc3ccc(OC)cc3)O[C@@H]1CO2 -3.51% [at 1.95 µM]
CC(C)NC(=O)N(C)C[C@H]1Oc2cc(C#Cc3ccc(F)cc3)ccc2S(=O)(=O)N([C@@H](C)CO)C[C@@H]1C 24.4%
C[C@@H]1CN([C@H](C)CO)C(=O)c2cccc(NS(C)(=O)=O)c2O[C@H]1CN(C)Cc1ccccc1 32.7%
CO[C@@H]1CN(C)C(=O)c2cc(NC(=O)c3ccccc3)ccc2OC[C@H](C)N(CC2CC2)C[C@@H]1C 19.6%
COc1cccc(C(=O)Nc2ccc3c(c2)OC[C@@H](C)N(C(=O)C2CCCC2)C[C@H](C)[C@H](OC)CN(C)C3=O)c1 7.82%
CCCC(=O)Nc1ccc2c(c1)C(=O)N(C)C[C@@H](OC)[C@@H](C)CN(Cc1ccccc1)[C@@H](C)CO2 9.16%
CCCNC(=O)N(C)C[C@@H]1Oc2cc(C#Cc3cccc(F)c3)ccc2S(=O)(=O)N([C@H](C)CO)C[C@H]1C 64.3%
O=C(Nc1cc(F)ccc1F)N[C@H]1CC[C@@H](CC(=O)N2CCc3ccccc3C2)O[C@@H]1CO 31.4%
CO[C@H]1CN(C)C(=O)c2cc(NS(=O)(=O)c3cccc(F)c3)ccc2OC[C@H](C)N(Cc2cc(F)ccc2F)C[C@@H]1C -7.26% [at 8 µM]
CCCN1C[C@@H](C)[C@H](OC)CN(C)C(=O)c2cc(NC(=O)CC)ccc2OC[C@@H]1C -10.1%
COc1ccc(NC(=O)Nc2ccc3c(c2)[C@H]2C[C@H](CC(=O)NCc4ccccc4F)O[C@@H](CO)[C@H]2O3)cc1 -14.5% [at 8 µM]
C[C@H]1CN([C@@H](C)CO)C(=O)c2cccc(NC(=O)NC3CCCCC3)c2O[C@H]1CN(C)C(=O)Nc1ccc(C(F)(F)F)cc1 17.7% [at 7.5 µM]
CO[C@@H]1CN(C)C(=O)c2ccc(NC(=O)C3CC3)cc2OC[C@H](C)N(Cc2cncnc2)C[C@@H]1C -6.19% [at 1.95 µM]
CO[C@H]1CN(C)C(=O)c2ccc(NC(=O)C3CC3)cc2OC[C@H](C)N(Cc2cncnc2)C[C@@H]1C -11.8%
